PubChem BioAssay AID1159506 (National Center for Advancing Translational Sciences (NCATS), 2015)
Whole data set: some 59,000 sequences, median the read-out near -0.00055, cut for the lowest 2% near -2. The sample as a whole holds a higher share of the lowest values than the screen did.

Assay: Identification of proteins required for the processing of the EWS-FLI1 nascent transcript;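 note: robust z of luciferase light less the median z of siRNAs with the same seed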
Settings: TC32 Ewing sarcoma NR0B1-luc vs CMV-luc (EWS-FLI1 target promoter against control promoter), 48 h; screened at 20 nM (by protocol)
Outline: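 Three siRNAs per gene, each in a separate well at 20 nM, were transfected into TC32 cells bearing either reporter construct. Luminescence was measured two days on, and per-gene comparison relied on seed-corrected Z values.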

Row | Sequence | seed-corrected z-score
1 | ACAGCUAACAUGGACACUC against SHTN1 | 0.393
2 | AUCCUUGUACAUGCAGUCC against ELL | -2.16
3 | UUCAGCAUUUGAUUCAAUC against HTRA4 | -0.127
4 | UCUGCUUUGUCUCUCAGCC against FAM92A1 | -2.84
5 | UAGAUGUCUGGAGCCCAUC against LYPD6 | -0.74
6 | UUCGGUCUCAGGACUAUUG against KAT6A | 0.686
7 | UCUGAAUCCACUAACACUG against TMEM87B | -0.0559
8 | UUUUGGGUGUGGACCUUGC against NPFF | 0.585
9 | UAAAUGUACCGUUUAAACC against LOC647481 | 0.567
10 | UUCGAGAGACUGACAUGCG against SYT14P1 | -0.0146
11 | UUUAAGUCAAAUCUUGUCC against WTIP | -0.633
12 | UUUAGUUCACCCUGAAUCG against NUP54 | -0.0579
13 | UACGGUCACUGAUAGUUGG against CYP17A1 | -0.42
14 | UUCUGGUAGAUGUGACUGC against ZNF83 | -0.405
15 | UUUUGGGCCUCUGAACUCC against LCE1B | 0.31
16 | AAAGUUGGAAUACCGAGGU against C15orf61 | 0.00537
17 | UUUGGGUCGUUGUACAUCU against AGBL4 | -2.02
18 | UUCCGAAAUGAAAAGGAUC against GMPR2 | 0.18
19 | UCUGUUAGCAGCUGGUUUG against SH3D19 | -2.01
20 | UUUGGGAUUUCCAUUGUCU against LRP2BP | 0.259
21 | UUAGAGAAUAUGCCCAUGA against FGD3 | -1.11
22 | UGAUUUAAUCUUGCCGCCC against PHLDB1 | 0.669
23 | UUAUACACGAGGAAGAUGU against TMEM169 | -0.406

Row | Sequence | seed-corrected z-score
24 | UCUCGAACCUGGAGAAUGC against FAM109B | 0.134
25 | AAUACUCUCAGUUCGAAUG against TXNDC15 | 0.939
26 | UGAGUUGCAGUCCUCCACG against C9orf173 | -2.17
27 | AUAGGUAUCAGGCACCCAG against GABRB2 | 1.35
28 | UCGUUGUAUAAUUUUGCCC against WDR17 | -1.13
29 | UACGAUAUCAGCAUUGCAG against CNOT6 | 0.29
30 | AAAGGAGUCAGAUUCAUGC against GPATCH2L | 0.347
31 | UCCGGUCAAACUUAGUGCC against AQR | -3.37
32 | AAUGAAGCAGUUCAUAAGC against ST3GAL6 | 0.107
33 | UGGUCUUCACAUUAGAUGC against NUTM1 | -2.03
34 | UUUGGUGAUAGGGUGCUCG against C5orf60 | -3.47
35 | UAAUGCUUGAGGCACUUGG against CALHM2 | 0.134
36 | UCUCCGUCCACAUUUGUUG against NTRK1 | 0.0167
37 | UUUUGAUUAACUCGAGGAG against TSSK1B | 0.323
38 | UAAGUUGACAGGCUGUCCA against NXPH3 | -2.06
39 | UCAUUAGACAUAACAUUGC against ALG13 | 0.117
40 | UAUUGUUAAGGACUUUAAC against DNAJB6 | 0.648
41 | AAGUCUACAAGUGAUCUCU against ATP6V0E2-AS1 | -2.23
42 | UGUAAUUAUACCAAUGUAG against EEF1B2P5 | -2.11
43 | AUACAUCCGAUUAAGAGGC against SERINC5 | -2.74
44 | UUUCUUAGGUGUAUUGACC against PRDX1 | -1.23
45 | UGACUGACACUUUCAAAGC against SHC1 | -0.358
46 | UCAGGUUGAUGAAAUGGGC against PRDM15 | -0.519

Row | Sequence | seed-corrected z-score
47 | UGUAGAAUGAGUAGGCGGC against NMT2 | -0.0232
48 | UUCUGGUAUACGUGUUUCG against TNFSF8 | 0.471
49 | UAGUUGUCCAACAUUGGUU against ZNF99 | -3.24
50 | AUGACUUUAGGUCGCAUCG against FBXL12 | -13.4
51 | UUGAGGUCAAUUUCGGCUG against H2AFY2 | -0.937
52 | UUUUUCUUCACAGGUGUUU against HIST1H1D | -0.582
53 | UAACCUUCAACUCGCUGCC against NYNRIN | -1.01
54 | UAUGCUAAGGUAGCAGUUG against RNF133 | 0.16
55 | UACGCUUUCUCUACAGUAC against ZNF606 | 0.237
56 | GCCGCGUACUUGUUGUUGC against IGLL1 | 0.951
57 | UGCAUGCUCAUUAAGUUCC against TUBE1 | -0.26
58 | AUCGUCUUGACUGUGGUCC against CEACAM1 | -0.766
59 | UGAACUAUUGGAAUGUCUC against SEC11C | 0.165
60 | UUUAGCAACAGAGUCCACC against MAP2K6 | 0.538
61 | UCAGCAUCUUCCAUGAUAG against B3GNT4 | -0.437
62 | UUUGCGAUCUUCGAAGCCC against REEP3 | -0.668
63 | AUCGGUAUAGUUGAUGCAC against SCN10A | 0.0881
64 | UAUUCUUAUCUGUAAUCCC against LOC646736 | -0.205
65 | UUCCGUUUAAUUUCAACUG against BRCA2 | 0.32
66 | AAAGGAUCUCUCUGUAUUU against SNTN | 1.99
67 | AUCUGAGUGGAAAAAGUCC against AHNAK2 | 0.0875
